Here are results for 102 molecules from PubChem BioAssay AID1903 (Southern Research Specialized Biocontainment Screening …, 2009).

Structures are written as SMILES. The whole screen tested about 310,000 compounds, of which about 1,200 (0.39%) were called active. Not all results are given here. Measured potencies and affinities stand elsewhere. A number with no mark means an inactive call. How the calls were made is not given here.

In this experiment the target is Large T antigen (Simian virus 40) (UniProt P03070). Kind of experiment: TAg ATPase/helicase activity blockers – biochemical (AID 1903). As to conditions: SV40 large T antigen ATPase/helicase inhibition assay; at 20 µM; active compounds read high.
Large T antigen (Simian virus 40), sequence (P03070 whole entry, looked up): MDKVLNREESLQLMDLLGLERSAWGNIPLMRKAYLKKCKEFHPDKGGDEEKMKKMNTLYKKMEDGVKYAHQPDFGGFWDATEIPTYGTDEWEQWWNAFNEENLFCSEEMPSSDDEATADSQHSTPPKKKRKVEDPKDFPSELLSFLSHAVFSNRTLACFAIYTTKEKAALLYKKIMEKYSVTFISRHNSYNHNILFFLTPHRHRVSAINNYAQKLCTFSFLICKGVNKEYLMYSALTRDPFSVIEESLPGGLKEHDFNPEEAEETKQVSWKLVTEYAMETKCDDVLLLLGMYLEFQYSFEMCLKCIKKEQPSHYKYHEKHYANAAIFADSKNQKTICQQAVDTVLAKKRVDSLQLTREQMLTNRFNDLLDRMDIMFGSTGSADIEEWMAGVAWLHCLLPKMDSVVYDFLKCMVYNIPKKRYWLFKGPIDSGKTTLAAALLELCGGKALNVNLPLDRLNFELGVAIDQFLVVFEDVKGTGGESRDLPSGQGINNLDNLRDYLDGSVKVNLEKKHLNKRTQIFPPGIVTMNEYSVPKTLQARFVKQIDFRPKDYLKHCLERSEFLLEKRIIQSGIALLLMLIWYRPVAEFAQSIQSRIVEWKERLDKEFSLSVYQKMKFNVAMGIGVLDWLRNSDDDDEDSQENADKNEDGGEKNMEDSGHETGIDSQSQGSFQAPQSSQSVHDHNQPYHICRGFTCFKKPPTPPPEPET
As a reminder, the inhibition is the change of the read-out against control, counted positive when it falls. For `CC(OC(=O)c1cccc(Cl)c1)C(=O)NC1CCCCC1C` (configuration not stated), the inhibition is 27.1%.
For `Nc1nnc(SCC(=O)N2CCCCC2)s1` the value was -7.45%.
Consider `COc1ccc(-n2nc3cc(C)c(N)cc3n2)cc1Cl`, for which the inhibition is -6.4%.
For `O=C(CN(Cc1ccccc1)C(=O)c1csnn1)NCc1ccccc1` the value was 7.5%.
The figure for `Cc1nc2ccc(NC(=O)c3ccc(Cl)c([N+](=O)[O-])c3)cc2s1` is 6.3%.
The figure for `Cc1nc2ccc(NC(=O)c3ccc([N+](=O)[O-])cc3[N+](=O)[O-])cc2s1` is 8.68%; for `COc1ccccc1C(NC(C)=O)c1cc(Cl)c2cccnc2c1O` (configuration not stated) it is 3.72%; for `CCOc1ccc(C(Nc2cccnc2)c2cc(Cl)c3cccnc3c2O)cc1` (configuration not stated) it is 15.7%.
For the molecule `CCOC(=O)C1(Cc2ccccc2C)CCCN(S(=O)(=O)CC)C1` (configuration not stated), the inhibition was 6.84%.
For `Cc1ccc(C)c(S(=O)(=O)Nc2ccc(C(N)=O)cc2)c1` the value was 20.6%; for `Cc1cc(C)c(S(=O)(=O)Nc2ccc(O)cc2)cc1C`, 48.1%.
For `Cc1cc(C)c(C)c(S(=O)(=O)Nc2ccc(O)cc2)c1C`, the inhibition is 30.2%.
Consider `Cc1cc(C)c(S(=O)(=O)Nc2ccc(O)cc2)c(C)c1`, for which the inhibition was 29.1%.
As for `COCCOc1cc(N(CC(=O)N(C)C)S(=O)(=O)c2ccccc2)c(Cl)cc1Cl`, the inhibition was -5.2%.
The figure for `Cc1cc(C)c2c(=O)[nH]n(C3CCOC(C)(C)C3)c2n1` (configuration not stated) is 13.4%.
For the molecule `O=C(Nc1ccccc1C(=O)Nc1nnc(C(F)(F)F)s1)c1ccccc1Cl`, the inhibition is 10.1%.
As for `CNC(=O)c1cc(S(=O)(=O)NCc2ccncc2)ccc1OC`, the inhibition is 11.8%.
The figure for `COc1ccccc1S(=O)(=O)CC(O)COc1ccc(F)cc1Cl` (configuration not stated) is 4.29%.
For `COc1ccc(/C=C/C(=O)C2CC2)cc1COc1c(C)cccc1C` the value was 7.52%; for `COC(=O)CC1SC(=O)NC1=Nc1ccc(C)cc1` (configuration not stated), 0.63%; for `COC(=O)CC1SC(=O)NC1=Nc1ccc(OC)cc1` (configuration not stated), 3.46%.
For `Cc1cc(S(=O)(=O)NCc2ccccc2)ccc1OCC(=O)NCc1cccnc1` the value was 8.52%.
As for `O=C(COc1ccccc1Br)Nc1ccc2c(c1)OCCCO2`, the inhibition was 8.78%.
In the case of `CCOc1ccc(N2C(=O)CC(Sc3n[nH]c(-c4ccccc4)n3)C2=O)cc1` (configuration not stated), the inhibition is 33.8%.
For `COc1ccc(N2C(=O)CC(Sc3n[nH]c(-c4ccc(C)cc4)n3)C2=O)cc1` (configuration not stated) the value was 28.9%.
The figure for `Cc1nc2ccccc2n1CC(=O)NCCN1CCOCC1` is 21.1%; for `CCCCn1c(N)c(N(CCOC)C(=O)COC(=O)CSc2cc(C)c3ccccc3n2)c(=O)[nH]c1=O` it is 11.3%; for `OCCNc1nc(Nc2ccc(Br)cc2)nc2ccccc12` it is 2.29%.
For `c1ccc(Nc2nc(NCC3CCCO3)c3ccccc3n2)cc1` (configuration not stated) the value was 5.53%.
For `OCCNc1nc(Nc2ccccc2)nc2ccccc12`, the inhibition is 1.4%.
For the molecule `Oc1ccccc1Nc1nc(NCC2CCCO2)c2ccccc2n1` (configuration not stated), the inhibition is 31.9%.
The figure for `CC(C)CSc1nc2ccccc2[nH]1` is 4.9%; for `CC(NC(=O)c1cccnc1)C(=O)N1CCCCC1` (configuration not stated) it is 11.9%; for `CC1CC1c1ccc(/C=C(\C#N)C(=O)Nc2ccccc2Cl)o1` (configuration not stated) it is 19.3%.
For `O=C(Cn1c(O)c(/C=C2\C=Nc3ccc(Br)cc32)sc1=O)N1CCCC1` the value was 2.37%; for `O=C(Nc1ccccc1F)c1ccc(CN2CCc3ccccc3C2)cc1`, -1.04%.
In the case of `CC(C)c1cccc(C(C)C)c1NC(=O)CN1C(=O)NC2(CCCC2)C1=O`, the inhibition is 1.52%.
For `c1ccc(C(c2nnnn2C2CCCC2)N2CCCCCC2)nc1` (configuration not stated) the value was 4.88%.
The figure for `c1cc(C(c2nnnn2C2CCCC2)N2CCOCC2)ccn1` (configuration not stated) is 4.22%; for `CC(C)(C)n1nnnc1C(c1ccncc1)N1CCCCCC1` (configuration not stated) it is 17.8%.
Consider `CC(C)(C)n1nnnc1C(c1cccnc1)N1CCN(c2ccccc2)CC1` (configuration not stated), for which the inhibition is 3.3%.
Turning to `c1ccc(C(c2ccccc2)N2CCN(C(c3ccccn3)c3nnnn3C3CCCC3)CC2)cc1` (configuration not stated), the inhibition was -0.29%.
The figure for `CCC(C)(C)n1nnnc1C(c1ccc2ncccc2c1)N1CCN(c2nc3ccccc3s2)CC1` (configuration not stated) is 9.88%.
`c1ccc(C(c2nnnn2C2CCCC2)N2CCN(c3ccccc3)CC2)cc1` (configuration not stated): the inhibition was 11.2%.
For `CCC(C)(C)n1nnnc1C(c1ccc2ncccc2c1)N1CCCCCC1` (configuration not stated) the value was 3.78%; for `Cc1nn(CC(=O)N/N=C/c2cccs2)c(C)c1[N+](=O)[O-]`, 11.7%; for `O=C(Nc1ccc(N2CCN(C(=O)c3ccccc3F)CC2)cc1)c1ncn[nH]1`, 8.25%.
Regarding `Cc1ccc2nc(Cl)c(/C=N/NC(=O)CN3CCOCC3)cc2c1`, the inhibition was 11.5%.
The figure for `COc1ccc(C(Nc2ccccn2)c2c(NC(=O)c3ccco3)sc(C)c2C)cc1` (configuration not stated) is 14.4%.
The figure for `Cc1cc(C)n(CC(=O)NC2CCCc3c2cnn3-c2ccc(C)c(C)c2)n1` (configuration not stated) is 2.04%; for `CC(C)C(CCN1C(=O)c2ccccc2C1=O)c1ccco1` (configuration not stated) it is 16.2%.
For `CCCN(C(=O)CCSc1ccc(F)cc1)c1c(N)n(Cc2ccccc2)c(=O)[nH]c1=O` the value was 5.85%; for `CCCCCCC(=O)Nc1nnc(CC)s1`, 4.74%; for `COc1ccc(CC(=O)N/N=C/c2sccc2C)cc1`, 4.71%.
Regarding `O=C(Nc1cccc2ccccc12)N1CC=CCC1`, the inhibition was 5.64%.
Consider `CCOc1ccc(C(=O)NC(=S)Nc2ncccc2C)cc1[N+](=O)[O-]`, for which the inhibition is 5.78%.
For the molecule `COc1ccc(-c2noc(N3CCCC(C(=O)Nc4ccc(F)cc4F)C3)n2)cc1` (configuration not stated), the inhibition was 5.72%.
For the molecule `CC1=NN(c2ccc(C)cc2)C(=O)/C1=C\c1ccc(Br)s1`, the inhibition is -1.11%.
For `O=C1N/C(=C/c2ccc(Br)s2)C(=O)N1c1ccccc1` the value was 8.81%; for `Cc1ccc(S(=O)(=O)N2CCCCC2)cc1C(=O)NC1CC(C)(C)NC(C)(C)C1`, 13.5%.
The figure for `CCOC(=O)C1=C(O)/C(=C\c2ccc(OC)c(OC)c2)N=C1C` is 4.98%; for `COC(=O)C1=C(O)/C(=C\c2ccc(OCC(=O)Nc3ccccc3OC)cc2)N=C1C` it is -3.54%; for `CCOC(=O)C1=C(O)/C(=C/c2cc(OC)c(OC)c(OC)c2)N=C1C` it is 3.44%.
For `COC(=O)C1=C(O)/C(=C\c2ccc(OCC(=O)Nc3ccc(OC)cc3)cc2)N=C1C` the value was 7.17%; for `COC(=O)C1=C(O)/C(=C\c2ccc(OCC(=O)Nc3ccccc3)cc2)N=C1C`, 4.47%.
`COC(=O)C1=C(O)/C(=C\c2sccc2C)N=C1C`: the inhibition was 10.2%.
For `C=CCc1cccc(CNc2nc3ccccc3n2CCN2CCOCC2)c1O` the value was -5.32%; for `O=C(/C=C/c1cccc(Br)c1)NC1CCN(Cc2ccccc2)CC1`, 7.35%.
Turning to `Oc1ccccc1N=Cc1sc2ccccc2c1Cl`, the inhibition was 19.7%.
For `CSc1ccccc1NC(=O)CSc1nncs1` the value was 14.5%; for `CN(C(=O)C1CCCO1)c1nnc(-c2ccccn2)s1` (configuration not stated), 8.98%.
For `CCN(CC)c1ccc(NC(=O)CN2CCN(CC(=O)Nc3ccc(F)cc3)CC2)cc1` the value was 26.9%.
In the case of `CC(=O)c1ccc(NC(=O)Cn2nc(C)c([N+](=O)[O-])c2C)cc1`, the inhibition was 4.55%.
For `CN1CC(=O)N(CC(=O)Nc2ccc(N(C)C)cc2)c2ccccc2C1=O` the value was 37.1%; for `O=C(CN1CCCC1)Nc1ccc(F)cc1`, -4.88%.
Consider `CCc1ccc(NC(=O)CC2NCCNC2=O)cc1` (configuration not stated), for which the inhibition is 8.15%.
The figure for `Cc1nn(CC(=O)Nc2ccc(S(=O)(=O)N(C)C)cc2)c(C)c1[N+](=O)[O-]` is 10.9%.
For `CN(C)c1ccc(NC(=O)CN2C(=O)CC(c3ccccc3)=Nc3ccccc32)cc1` the value was 47%; for `Cc1ccc(NC(=O)CC2NCCNC2=O)cc1` (configuration not stated), 5.94%.
For `CC12CCC(c3n[nH]c(=S)nc31)C2(C)C` (configuration not stated) the value was 24.4%.
In the case of `Cc1ccc(SCC(=O)OCC(=O)NC2CCCCCC2)cc1`, the inhibition was 12.4%.
The figure for `O=C(CNC(=O)C12CC3CC(CC(C3)C1)C2)NC1=NCCS1` is 14.4%.
The figure for `Cn1ccc(C(=O)Oc2ccc(C(=O)Nc3ccc(F)cc3F)cc2)n1` is 1.18%; for `O=C(COC(=O)c1ccc(Cl)nc1)NCCNC(=O)COC(=O)c1ccc(Cl)nc1` it is 14.5%.
For `CC(=O)C1=C(O)C(=O)N(c2ccc(O)cc2)C1c1ccc(C)cc1` (configuration not stated) the value was 23.3%; for `Cn1cc(C(=O)Nc2ccc(F)c(Cl)c2)cn1`, 8.31%.
With `COc1cccc(S(=O)(=O)Nc2ccc(C(=O)N3CCCCCC3)cc2)c1`, the inhibition is -1.76%.
For `COc1ccc(CN2CCN(C(=O)CC(C)C)CC2)c2ccccc12` the value was 0.53%; for `C/C(=C\C(=O)c1ncc(C(F)(F)F)cc1Cl)N(C)C`, 9.23%.
The figure for `Cn1cc(CN2CCC(n3nccc3NC(=O)Cc3ccccc3)CC2)cn1` is 2.67%; for `O=C(NC(NCC1CCCO1)C(Cl)(Cl)Cl)c1cccc2ccccc12` (configuration not stated) it is 2.66%; for `NC(=O)c1cc(-c2ccccc2)sc1NC(=O)CN1CCCCC1` it is 25.6%.
The figure for `CCc1cccc(N(C(=O)c2csnn2)C(C(=O)NC(C)(C)C)c2ccncc2)c1` (configuration not stated) is 14.2%.
On to `Cc1ccc(SCC(=O)Nc2ccc3c(c2)C(=O)N(C)C3=O)cc1`, for which the inhibition was 3.52%.
The figure for `CCN(CC)c1ccc(NC(=O)CN2CCN(c3ccc(F)cc3)CC2)cc1` is 22.8%; for `CCN(CC)c1ccc(NC(=O)COC(=O)CCC(=O)c2ccc(F)cc2)cc1` it is 26.6%; for `O=C(CN1CCN(c2ccc(Cl)cc2)CC1)Nc1ccc(F)cc1` it is 5.08%.
For `CCc1ccc(NC(=O)Cn2ncn3c(cc4ccccc43)c2=O)cc1` the value was 8.68%; for `CCN1CCN(CC(=O)Nc2ccc(N(C)C)cc2)CC1`, 15.6%.
For the molecule `CC(C)c1ccc(NC(=O)Cn2ncn3c(cc4ccccc43)c2=O)cc1`, the inhibition was 5.59%.
For `CCN(c1ccc(NC(=O)COC(=O)CCC(=O)c2ccc(F)cc2)cc1)C(C)C` the value was 23.7%; for `CC(C)(C)NC(=O)CN1CCC(O)(c2ccccc2)CC1`, -0.59%.
